# This is a sample that favours compounds with a hit; in the whole collection about 10% have one here.
# KB-V1 cytotox – qHTS assay for MDR1-selective chemotherapeutics: Primary screen using the drug-selected MDR subline cells KB-V1; KB-V1 MDR cells viability, CellTiter-Glo, 72 h; hit rate 3.4% among 400,000; Potency, µM (doses to about 46.1 µM), hits mostly cytotoxic; note: % is set by controls: 0 for no effect and ±100 for the full control effect; nearly all actives have a fitted effect of over 60% in size
#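 Cytotoxicity toward P-gp-expressing KB-V1 cells was determined as loss of CellTiter-Glo luminescence after 72 h at 37 degrees C. Compounds were tested in quantitative HTS format across a concentration range, with curves fitted to normalized data.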
# Gal4-VP16 FLuc – VP16 counterscreen qHTS for inhibitors of ROR gamma transcriptional activity; Potency, µM (series often up to 53.6 µM), without a hit: top-dose activity, negative = inhibition, usual class: inhibitors; AID 2546, 2010; Drosophila S2 Gal4-VP16 UAS-luciferase, luminescence, 20 h; hit rate 3.5% among 310,000;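 note: Gal4-VP16 expression switched on by copper sulfate through the metallothionein promoter; % is set by controls: 0 for no effect and ±100 for the full control effect; nearly all actives have a fitted effect of over 50% in size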
# KB-3-1 cytotox – qHTS assay for MDR1-selective chemotherapeutics: Primary screen using the parental adenocarcinoma cell KB-3-1; Potency, µM (doses to about 46.1 µM), hits mostly cytotoxic; KB-3-1 viability, CellTiter-Glo ATP luminescence, 72 h; AID 1347075, 2019; hit rate 1.4% among 400,000; note: % is set by controls: 0 for no effect and ±100 for the full control effect; nearly all actives have a fitted effect of over 60% in size
#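 Viability of parental KB-3-1 cells, measured by CellTiter-Glo luminescence, followed a 72 h incubation at 37 °C with pinned compounds in phenol-red-free DMEM containing 10% FBS.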
# MCF10A rerep – A quantitative high throughput screen for small molecules that induce DNA re-replication in MCF 10a normal breast cells; MCF 10A DNA re-replication, Hoechst nuclear intensity, 48 h; Potency, µM (doses to about 46.1 µM), inactives show top-dose activity, positive = re-replication, actives largely listed as activators; hit rate 2.9% among 350,000; AID 624296, 2012; note: % of control where 0% means no effect; nearly all actives have a fitted effect of over 50% in size
# SW480 rereplic – A quantitative high throughput screen for small molecules that induce DNA re-replication in SW480 colon adenocarcinoma cells; AID 624297, 2012; SW480 DNA re-replication, Hoechst DNA content imaging, 48 h; hit rate 1.8% among 340,000; Potency, µM (highest dose often 46.1 µM), for inactives: at the highest dose re-replication activation, most hits filed as activators; note: % of control where 0% means no effect; nearly all actives have a fitted effect of over 55% in size
#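 Image-based read-out: total Hoechst fluorescence of nuclei (405 nm excitation, 500-530 nm emission), with hits raising the fraction of high-intensity nuclei. SW480 colon cells incubated 48 hr with compounds at 37 C.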
# RORg inh – qHTS for inhibitors of ROR gamma transcriptional activity. Drosophila S2 Gal4-RORgamma UAS-luciferase reporter, 20 h. Potency, µM (highest dose often 53.6 µM), for inactives: at the highest dose activity change, negative = inhibition, usual class: inhibitors. hit rate 5.4% among 310,000. AID 2551, 2010; note: % is set by controls: 0 for no effect and ±100 for the full control effect; nearly all actives have a fitted effect of over 60% in size
# Target sequence (P51450 whole entry, looked up, the tested form may be a part): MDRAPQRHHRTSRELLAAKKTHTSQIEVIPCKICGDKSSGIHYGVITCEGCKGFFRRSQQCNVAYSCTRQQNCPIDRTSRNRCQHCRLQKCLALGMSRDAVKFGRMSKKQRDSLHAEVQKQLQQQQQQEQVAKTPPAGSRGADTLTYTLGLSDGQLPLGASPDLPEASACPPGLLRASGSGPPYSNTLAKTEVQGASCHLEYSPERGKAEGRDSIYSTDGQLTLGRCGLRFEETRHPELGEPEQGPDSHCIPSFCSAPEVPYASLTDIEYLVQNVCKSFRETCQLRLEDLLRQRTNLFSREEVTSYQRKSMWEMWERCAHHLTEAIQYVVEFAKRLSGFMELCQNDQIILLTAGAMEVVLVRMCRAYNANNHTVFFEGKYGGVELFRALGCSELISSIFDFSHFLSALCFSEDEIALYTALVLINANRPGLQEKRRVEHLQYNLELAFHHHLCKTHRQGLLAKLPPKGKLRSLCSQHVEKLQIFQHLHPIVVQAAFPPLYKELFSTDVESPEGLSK
#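 Compounds are pin-transferred onto Drosophila Schneider cells expressing a copper-inducible Gal4–ROR gamma transactivation domain fusion. After 1 hr, copper sulfate is added to 700 uM final; luciferase is read 20 hr later.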
# * hit, by the source's call; i = inactive; ? = inconclusive; nt = no result given; [ ] = dose if it differs, or a comment. Calls come from the whole dose curve; as a rule, active = well fitted curve in the direction sought with a large enough effect; inconclusive = small, poorly fitted or top-dose-only effect, or another doubt; inactive = no such curve, though single readings can be large; an effect the other way counts as inactive or inconclusive. Potency is the fitted concentration of half-maximal effect.
SMILES,KB-V1 cytotox,Gal4-VP16 FLuc,KB-3-1 cytotox,MCF10A rerep,SW480 rereplic,RORg inh
CCCC(C)c1nnc(NC(=O)c2cc(C(=O)OC)cc([N+](=O)[O-])c2)s1 (centres undefined),i,16µM*,i,28%,-6%,10µM*
COc1ccccc1-c1nnc(SCCOc2ccccc2C)o1,i,nt,i,nt,nt,nt
COc1ccccc1N1C(C)=CC(=C(C#N)c2nc3ccccc3s2)C=C1C,i,?,?,?,18µM*,7.1µM*
CCOC(=O)C1CCN(C(=O)c2ccc(C)o2)CC1,i,nt,i,5%,-4%,nt
COC(=O)NC(c1ccccc1)C(C(=O)OC)C(=O)OC (centres undefined),nt,8%[10 µM],nt,nt,nt,5%[10 µM]
COC(=O)N1[C@H]2CC[C@@]3(C)C=C(C)O[C@]1(C)C3c1ccccc12,nt,-3%,nt,nt,nt,17%
Cc1cc(C(=O)N/N=C/c2ccc(-c3cccc(Br)c3)o2)n[nH]1,i,-19%,i,?,21µM*,?
Cc1ccccc1C(=O)Nc1c(C)nc(Nc2ccccc2)nc1Nc1ccccc1,i,nt,?,nt,nt,nt
O=C(N/N=C/c1ccc2c(c1)OCO2)C1COc2ccccc2O1 (centres undefined),10µM*,7%,i,9%,0%,20%
Cc1cc(N/N=C2\CC(C)CC(C)(C)C2)nc2ccccc12 (centres undefined),i,-4%,i,6%,6%,13µM*
COC(=O)Cn1cnc2c(C#N)c3n(c2c1=O)CCCCC3,?,nt,i,16%,-1%,7%[0.365 µM]
CCOc1ccc(CN(C)C(=O)CNC(=O)c2ccccc2)cc1,i,3%,i,7%,-2%,11%
S=C(Nc1ccc(Cl)cc1Cl)Nc1ccccc1Oc1ccccc1,i,?,i,?,-14%,10µM*
CNC(=O)NC(=S)NC(=O)c1ccc(OC)cc1,i,-27%,i,-1%,-13%,11µM*
Cc1ccc(NC(=O)c2c(-c3c(F)cccc3Cl)noc2C)cc1F,i,-5%,i,?,0%,?
CC1=C(C(=O)Nc2cccnc2)C(c2cccc(F)c2)n2nc(SCc3ccccc3)nc2N1 (centres undefined),i,nt,i,nt,nt,nt
C[C@@H]1[C@H]2CC[C@@H]3[C@@H]4CC=C5C[C@@H](N(C)C)CC[C@]5(C)[C@@H]4CC[C@@]32CN1C,nt,2%[17 µM],nt,nt,nt,-12%[16.9 µM]
O=C(NC(=S)NN1CCCCC1c1cccnc1)c1ccc(Br)cc1 (centres undefined),i,1.4µM*,i,9%,0%,1.1µM*
O=C(Cc1ccccc1)Nc1cc2c(cc1Cl)OCCCO2,i,2%,i,8%,0%,0%
CC(/C=N/NC(=O)c1ccncc1)=C\c1ccc(C(C)C)cc1,10µM*,0%,i,?,1%,-7%
Cc1sc2nc(SCC(=O)NCc3ccco3)n(CCc3ccccc3)c(=O)c2c1C,i,?,i,?,8%,13µM*
CC(C)OCCCn1c(-c2ccc(Br)cc2)c[nH]c1=S,?,2.8µM*,i,18%,0%,1µM*
Cc1cc(N2CCOCC2)nc(N2CCOCC2)c1C#N,7.3µM*,nt,?,nt,nt,nt
O=C(CCC(=O)N1CC2CCCN2c2ccccc21)NCc1ccc(Cl)cc1 (centres undefined),i,nt,i,nt,nt,nt
Cc1cccc2sc(NNC(=O)C3COc4ccccc4O3)nc12 (centres undefined),i,11µM*,i,2%,-11%,6.3µM*
CCC(=O)Nc1ccc(C(=O)N/N=C/c2c(C)[nH]c3ccccc23)cc1,i,-9%,i,-1%[9.22 µM],1%,14%

# Screens as filed in PubChem.
